Data reported in PubChem BioAssay (EPA / NIEHS).
Inconclusive results are not listed. The source made the active and inactive calls. The calls were made as follows: active = hit-call score of the fitted dose curve at least 0.9, where 1 is the maximum; inconclusive = response in the unintended direction; inactive = score below 0.9.

These compounds were tested against human Vascular Endothelial Growth Factor Receptor 1 (VEGFR1), FLT1 (gene 2321) (UniProt P17948) (assay: NVS_ENZ_hVEGFR1: NovaScreen (NVS) Enzymatic Assay for human Vascular Endothelial Growth Factor Receptor 1 (VEGFR1) (AID 2283226)).
Procedure, shortened: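 Kinase activity of recombinant human VEGFR1 was read by fluorescence after electrophoretic separation of product from substrate, 1 h post-dosing; initial duplicate single-point testing at 25 uM, followed by concentration-series follow-up, with DMSO as baseline.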

Chain of human Vascular Endothelial Growth Factor Receptor 1 (VEGFR1), FLT1 (gene 2321) (P17948 whole entry, looked up): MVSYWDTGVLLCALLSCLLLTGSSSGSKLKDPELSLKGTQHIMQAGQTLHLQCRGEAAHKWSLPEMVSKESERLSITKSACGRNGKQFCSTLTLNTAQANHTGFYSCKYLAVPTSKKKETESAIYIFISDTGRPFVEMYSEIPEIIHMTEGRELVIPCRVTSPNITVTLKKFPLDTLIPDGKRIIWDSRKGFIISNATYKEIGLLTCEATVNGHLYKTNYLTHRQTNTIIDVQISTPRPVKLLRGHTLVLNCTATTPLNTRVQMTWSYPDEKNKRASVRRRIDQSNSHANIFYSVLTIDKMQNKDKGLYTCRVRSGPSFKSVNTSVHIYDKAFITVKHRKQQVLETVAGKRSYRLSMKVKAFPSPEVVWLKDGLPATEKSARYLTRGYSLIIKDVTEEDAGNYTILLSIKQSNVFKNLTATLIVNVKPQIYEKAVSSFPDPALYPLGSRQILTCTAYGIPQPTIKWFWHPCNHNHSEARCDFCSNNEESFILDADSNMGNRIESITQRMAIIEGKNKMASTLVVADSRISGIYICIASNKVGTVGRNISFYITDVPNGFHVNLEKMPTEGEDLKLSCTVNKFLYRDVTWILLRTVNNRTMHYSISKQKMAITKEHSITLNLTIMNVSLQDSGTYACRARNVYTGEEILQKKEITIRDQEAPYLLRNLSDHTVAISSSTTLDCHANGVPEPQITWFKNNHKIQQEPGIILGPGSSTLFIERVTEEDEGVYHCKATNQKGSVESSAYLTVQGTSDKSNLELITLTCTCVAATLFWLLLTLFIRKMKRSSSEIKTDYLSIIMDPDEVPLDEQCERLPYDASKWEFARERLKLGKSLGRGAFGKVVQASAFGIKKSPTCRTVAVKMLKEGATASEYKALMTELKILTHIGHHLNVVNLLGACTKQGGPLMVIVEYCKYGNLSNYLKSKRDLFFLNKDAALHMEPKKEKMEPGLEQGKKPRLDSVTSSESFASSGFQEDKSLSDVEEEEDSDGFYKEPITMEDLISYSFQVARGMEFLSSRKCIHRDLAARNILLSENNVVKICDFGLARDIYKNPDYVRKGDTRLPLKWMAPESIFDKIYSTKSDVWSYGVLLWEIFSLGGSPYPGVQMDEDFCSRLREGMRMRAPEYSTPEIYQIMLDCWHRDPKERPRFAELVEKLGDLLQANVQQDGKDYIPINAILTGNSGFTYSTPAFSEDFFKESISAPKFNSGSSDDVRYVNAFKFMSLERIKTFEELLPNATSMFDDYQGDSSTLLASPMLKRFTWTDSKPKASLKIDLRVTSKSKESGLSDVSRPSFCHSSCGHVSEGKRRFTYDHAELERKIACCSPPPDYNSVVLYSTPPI

Row | SMILES | outcome
1 | O=C1NC(=O)C(c2ccccc2)(c2ccccc2)N1 | inactive
2 | COc1ccc(OC(F)(F)F)cc1CN[C@H]1CCCN[C@H]1c1ccccc1 | inactive
3 | CN(C)C(=O)NC1(c2ccccc2)CCN(CC[C@@]2(c3ccc(F)c(F)c3)CN(C(=O)c3ccccc3)CCO2)CC1 | inactive

The compounds below were run against rabbit Imidazoline 2 Central (I2C), CKB (gene 100009085) (UniProt P00567) (assay: NVS_ENZ_rabI2C: NovaScreen (NVS) Enzymatic Assay for rabbit Imidazoline 2 Central (I2C) (AID 2283228)).
Procedure, shortened: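 Rabbit brain membranes, cell-free; readout by filter-based scintillation counting 1.5 hours after dosing, loss of signal vs DMSO. Initial duplicate test at 25 uM, then concentration-response with 50 uM top concentration.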

Chain of rabbit Imidazoline 2 Central (I2C), CKB (gene 100009085) (P00567 whole entry, looked up): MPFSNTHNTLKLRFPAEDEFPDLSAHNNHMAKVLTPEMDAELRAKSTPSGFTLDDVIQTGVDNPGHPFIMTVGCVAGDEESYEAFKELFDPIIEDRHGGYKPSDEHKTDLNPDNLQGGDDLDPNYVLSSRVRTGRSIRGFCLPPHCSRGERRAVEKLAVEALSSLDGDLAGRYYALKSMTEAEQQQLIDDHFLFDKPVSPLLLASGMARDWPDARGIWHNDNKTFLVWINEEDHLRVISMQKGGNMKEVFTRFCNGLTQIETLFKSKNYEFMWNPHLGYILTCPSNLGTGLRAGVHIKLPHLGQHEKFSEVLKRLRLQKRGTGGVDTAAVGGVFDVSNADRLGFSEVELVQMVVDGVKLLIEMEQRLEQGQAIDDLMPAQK

Row | SMILES | AC50 | outcome
4 | CCc1nc(N)nc(N)c1-c1ccc(Cl)cc1 | 2.83 µM (active) | 
5 | NC(=Nc1ccccc1)Nc1ccccc1 |  | inactive
6 | Nc1nc(=S)c2[nH]cnc2[nH]1 | 20.7 µM (active) | 
7 | CCN(CC)CCOc1ccc(C(=C(Cl)c2ccccc2)c2ccccc2)cc1 | 9.71 µM (active) | 
8 | CCCCCCCCCC[N+](C)(C)[O-] | 8.08 µM (active) | 
9 | COc1ccc(OC(F)(F)F)cc1CN[C@H]1CCCN[C@H]1c1ccccc1 | 15 µM (active) | 
10 | Cn1cnc2c1c(=O)[nH]c(=O)n2C |  | inactive
11 | NC1CCCCC1 | 30.3 µM (active) | 
12 | CN(C)C(=O)NC1(c2ccccc2)CCN(CC[C@@]2(c3ccc(F)c(F)c3)CN(C(=O)c3ccccc3)CCO2)CC1 |  | inactive
13 | O=C(O)c1[nH]n(-c2ccc(S(=O)(=O)O)cc2)c(=O)c1N=Nc1ccc(S(=O)(=O)O)cc1 |  | inactive
14 | COC(=O)[C@H]1[C@H]2C[C@@H]3c4[nH]c5cc(OC)ccc5c4CCN3C[C@H]2C[C@@H](OC(=O)c2cc(OC)c(OC)c(OC)c2)[C@@H]1OC |  | inactive
15 | CC(C)(O)c1ccc(CNC(=O)c2cccnc2Oc2ccc(F)cc2)cc1 |  | inactive
